Shown are actives, neighbours in structure and some others; about 1.9% of the full set was active somewhere.
PGE2 EP2 inh: human EP2 receptor antagonists, primary screen, TR-FRET cAMP, C6 glioma cells | inhibition, % at 25 µM | C6 glioma cells expressing human EP2; cells stimulated with saturating PGE2 | actives 0.52% (n = 260,000) | Prostaglandin E2 receptor EP2 subtype (Homo sapiens), P43116;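 active = percent inhibition above 40 after rounding to a whole number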;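 also: rat C6 glioma host cells with rolipram phosphodiesterase inhibitor present; the protocol text gives 20 µM as final concentration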
Target sequence (P43116 whole entry, looked up): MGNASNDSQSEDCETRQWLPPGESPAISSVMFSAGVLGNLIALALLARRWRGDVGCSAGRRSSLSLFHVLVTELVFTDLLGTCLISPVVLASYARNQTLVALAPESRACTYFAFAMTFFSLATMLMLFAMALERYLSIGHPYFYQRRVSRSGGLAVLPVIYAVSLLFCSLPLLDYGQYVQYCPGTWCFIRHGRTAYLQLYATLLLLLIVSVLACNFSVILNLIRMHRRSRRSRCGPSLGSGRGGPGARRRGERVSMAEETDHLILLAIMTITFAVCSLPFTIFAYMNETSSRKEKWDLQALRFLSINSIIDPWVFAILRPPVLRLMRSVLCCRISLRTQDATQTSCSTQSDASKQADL
S1P4 agonist: S1P4 receptor agonists, primary screen, cell-based; AID 1509, 2009; actives 0.35% (n = 220,000); S1P4-expressing cell line, agonist reporter assay; activation, % at 4.98 µM; in the data active = activation above about 11%;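 also: 0% = DMSO vehicle and 100% = reference agonist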
Pf gametocyte: late stage P. falciparum gametocyte viability inhibitors, primary screen, ATP luminescence, HTS; P. falciparum stage V gametocytes, 24 h; inhibition, % at 10.9 µM; actives 0.065% (n = 150,000); AID 743093, 2013;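 active = inhibition above the mean plus 3 SD of compounds within the control limits, set per campaign, cut at about 38% in these data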;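 also: 0% = DMSO wells and 100% = medium only without gametocytes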
S1P3 antag: S1P3 receptor antagonists, primary screen, cell-based; CHO S1P3 NFAT-BLA reporter, FRET fluorescence, antagonist mode; inhibition, % at 4.98 µM; actives 0.27% (n = 170,000); AID 485, 2006;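 active = inhibition above the plate cutoff, the mean inhibition of test wells on that plate plus 3 SD, cut at about 28% in these data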;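 also: cells challenged with S1P at its EC80 of 0.8 µM; blue over green emission ratio from cleaved BLA substrate after 4 h stimulation; 0% = S1P-stimulated wells and 100% = unstimulated DMSO-only wells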
S1P4 antagonist: S1P4 receptor antagonists, primary screen, cell-based. actives 0.26% (n = 220,000). S1P4-expressing cells, antagonist mode, reporter read-out. inhibition, % at 4.98 µM. Sphingosine 1-phosphate receptor 4 (Homo sapiens), O95977; in the data active = inhibition above about 29%;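 also: 0% = wells stimulated with agonist and 100% = vehicle wells without agonist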
EP2 modulator: EP2 receptor modulators, cAMP readout, primary screen, cell-based, HTRF cAMP, PGE2 stimulation; induction, % at 25 µM; AID 940, 2007; actives 0.83% (n = 260,000); EP2-expressing cells, cAMP HTRF FRET, PGE2 co-stimulation;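 active = compounds whose cAMP rise, as percent of the full-agonist control response, exceeds 60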;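 also: rat C6 glioma line stably carrying human EP2 under a CMV promoter; the protocol text gives 20 µM as final concentration; 100% = response of wells given 1 µM PGE2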
S1P4 antag conf: S1P4 receptor antagonists, human, confirmation, cell-based; shares compounds with S1P4 antagonist; S1P4-expressing cell line, antagonist mode, reporter read-out; inhibition, % at 4.98 µM; actives 71% (n = 520); AID 1524, 2009; in the data active = inhibition above about 30%
S1P1 antag: S1P1 receptor antagonists, human, counter-screen for S1P4 antagonist project, cell-based; AID 1564, 2009; actives 37% (n = 520); shares compounds with S1P4 antagonist; cell-based S1P1 antagonist counterscreen, inhibition; inhibition, % at 4.98 µM; in the data active = inhibition above about 40%;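 also: receptor stimulated with S1P near its EC80; 0% = agonist stimulated wells and 100% = vehicle only wells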
An asterisk follows results filed as active; . = not tested or not shown.

SMILES	PGE2 EP2 inh	S1P4 agonist	Pf gametocyte	S1P3 antag	S1P4 antagonist	EP2 modulator	S1P4 antag conf	S1P1 antag
S=c1[nH]nc(-c2cc(-c3ccccc3)n[nH]2)n1/N=C/C(Br)=C/c1ccccc1	12	0	12	-4	35*	1	66*	24
CCN(CC)C(=O)c1sc2nc(N3CCOCC3)c3c(c2c1N)CCCC3	16	0	-10	.	-9	32	.	.
COCCCn1c(=O)/c(=C\c2ccccc2OC(F)F)s/c1=C(/C#N)C(=O)NCCOC	6	1	-3	10	4	-8	.	.
CC(C)NC(=S)N/N=C/c1ccc(N2CCOCC2)cc1	10	-1	.	3	-9	-3	.	.
CC(C)(C)c1ccc(-n2nc(C#N)c(Cl)cc2=O)cc1	6	-6	-18	-5	110*	-56	120*	49*
CCC(=O)Nc1ccc(F)c(Cl)c1	10	-4	.	-27	2	20	.	.
Cn1cnc([N+](=O)[O-])c1S(=O)(=O)c1cccc(Cl)c1	12	4	-4	-11	48*	-34	47*	63*
O=C(Cn1c(=O)oc2cc(S(=O)(=O)N3CCCCC3)ccc21)N1CCc2ccccc21	.	-1	.	.	-10	-12	.	.
COc1ccccc1N1CCN(C(=O)CN(c2cccc(C)c2C)S(C)(=O)=O)CC1	11	.	.	.	.	-43	.	.
c1ccc(-c2nc(N3CCCCC3)nc3ccccc23)cc1	10	-1	.	.	-15	56	.	.
COc1ccc(C(=O)/C(=C\c2ccco2)N2C=CC=CC2=C(C#N)C#N)cc1	10	-3	.	.	70*	13	117*	41*
O=C(CCCn1cnc([N+](=O)[O-])n1)Nc1cccc2ccccc12	5	0	-6	-11	112*	6	0	17
O=C(NCc1ccc(F)cc1)C1CCN(C(=O)NCc2ccccc2)CC1	11	-3	-17	6	7	29	.	.
CN(C)c1ccc(NC(=O)CSc2nc3cccnc3n2C)cc1	13	.	.	.	.	-39	.	.
CN1C(=O)/C(=C\C(=O)c2cccs2)c2ccccc21	60*	-1	-8	-19	40*	-30	97*	45*
COC(=O)NCC(c1cccnc1)N1CCN(c2ccccc2OC)CC1 (stereo not drawn)	2	-1	.	-1	-1	18	.	.
O=C1/C(=C/Nc2ccc3c(c2)OCO3)CCc2ccccc21	12	0	.	47	31*	36	21	74*
Cc1ccc2nc(SCC(=O)c3ccccc3)c(C#N)cc2c1	12	.	.	.	.	-7	.	.
CC(NC(=O)c1ccc(F)cc1)c1ccccc1 (stereo not drawn)	7	-2	.	.	-30	13	.	.
CC(NC(=O)Cn1ncc(Cl)c(Cl)c1=O)C12CC3CC(CC(C3)C1)C2 (stereo not drawn)	22	-2	.	-10	51*	-48	-19	-11
CCS(=O)(=O)N1CCC[C@@H](Cn2nc(-c3cccs3)ccc2=O)C1	.	.	.	.	.	-45	.	.
CN(C)c1ccc(NC(=O)c2ccc([N+](=O)[O-])o2)cc1	25	.	.	.	.	-104	.	.
Cc1cccc(NC(=O)CSc2nc3ccccc3c(=O)n2CC2CCCO2)c1C (stereo not drawn)	11	.	.	.	.	22	.	.
Cc1cc(C)c(C(=O)Nc2ccc(Br)c(C(F)(F)F)c2)c(C)c1	9	1	.	-1	29*	-70	53*	2
CSc1ccccc1NC(=O)C(=O)c1c[nH]c2ccccc12	3	6	-2	-18	45*	-2	5	47*
CCOC(=O)c1cc2sccc2n1CC(=O)O	6	0	-6	.	-6	13	.	.
O=c1/c(=C/c2ccc([N+](=O)[O-])cc2)sc2n1CCCN=2	14	0	-1	.	34*	-13	22	31

Screening data as filed in PubChem BioAssay.
